Bioassay records: PubChem BioAssay, several laboratories
3CLpro inhibitor = SARS-CoV 3CLpro protease inhibition | P0C6X7 | recombinant SARS-CoV 3CLpro, quenched FRET peptide cleavage | inhibition, % at 6 µM | 290,000 compounds, 0.14% hits | AID 1706; in the data active = inhibition above about 12%
SSB-PriA inh = inhibitors of Klebsiella pneumoniae PriA binding to SSB C-terminal tail; inhibition, % at 33 µM; 430,000 compounds, 0.6% hits; AlphaScreen SSBct-PriA binding, biotinylated peptide; AID 1272365; in the data active = inhibition mostly above about 37%, no sharp cut-off; inactive = mostly below about 20%;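 also: plate controls were negative control peptide for no effect and reference peptide for full effect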
CCHF vOTU inh = blocks the CCHF virus ovarian tumor domain protease; CCHFV vOTU protease, Pep-AMC fluorescence; inhibition, % at 11.5 µM; AID 651958; 370,000 compounds, 0.55% hits; in the data active = inhibition above about 30%; also: 0% = vehicle wells with enzyme and 100% = no enzyme wells
VHR inh abs = inhibitors of human VHR1 phosphatase (DUSP3) | P51452 | inhibition, % at 13.3 µM | 290,000 compounds, 0.52% hits | recombinant VHR phosphatase, pNPP absorbance; in the data active = inhibition above about 50%
Target sequence (P51452 whole entry, looked up): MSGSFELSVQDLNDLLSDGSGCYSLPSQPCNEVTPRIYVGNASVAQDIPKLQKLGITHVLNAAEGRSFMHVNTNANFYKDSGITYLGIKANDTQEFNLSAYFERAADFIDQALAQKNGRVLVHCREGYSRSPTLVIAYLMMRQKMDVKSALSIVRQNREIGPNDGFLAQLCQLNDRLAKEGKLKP
Mtb hypoxia rep = reduces hypoxia-regulated biosensor signal in M. tuberculosis. fluorescence inhibition, % (test concentration not listed). 300,000 compounds, 0.1% hits. M. tuberculosis hypoxia-regulated fluorescent reporter, fluorescence. AID 1159583; in the data active = fluorescence inhibition mostly above about 23%, no sharp cut-off; inactive = mostly below about 17%
Starred values were filed as active, the others as inactive; / = not tested or not shown. In the library only some 1.3% were active in any assay of this set; here they are far more common.

SMILES	3CLpro inhibitor	SSB-PriA inh	CCHF vOTU inh	VHR inh abs	Mtb hypoxia rep
O=C(NCCCn1nc(-c2cccnc2)ccc1=O)c1c(F)cccc1F	/	-12	/	/	/
CCc1ccccc1Nc1nc(-c2cccnc2)cs1	5	-3	0	5	-2
Cc1ccc(C(=O)OCC(=O)Nc2ccccc2)cc1S(=O)(=O)N1CCCCC1	/	0	0	/	35*
CS(=O)(=O)N(CC(=O)N1CCN(Cc2ccccc2)CC1)c1ccccc1F	3	52*	6	17	/
O=C(NCc1ccc(F)cc1)Nc1nnc([C@H]2C[C@H](O)[C@@H](CO)O2)s1	/	/	7	/	/
O=C(COC(=O)Cc1cccs1)NCC(=O)Nc1ccc(F)cc1	/	0	8	/	33*
CC1(C)CC(=NNC(=S)Nc2ccccc2F)c2cc(O)ccc2O1	/	45*	/	/	8
Nc1c(C(=O)Nc2ccc(S(=O)(=O)N3CCCC3)cc2)sc2nc3ccc(OC(F)(F)F)cc3cc12	-2	-10	/	-10	19
COc1cccc(-c2cnc3c(NC=O)cc(-c4cccc(C(=O)N(C)C)c4)cn23)c1	/	/	7	/	/
Cc1ccc(-n2c(Cc3cccn3C)nnc2SCC(=O)Nc2ccc3c(c2)OCCO3)cc1	/	16	/	/	/
COc1cc(/C=C(\C#N)C(N)=O)ccc1OCc1c(C)no[n+]1[O-]	3	-5	1	-11	4
CCCS(=O)(=O)N1CCN(Cc2ccc3c(c2)c2ccccc2n3CC)CC1	0	0	12	2	41*
Cc1ccc(S(=O)(=O)N2CCCN(C(=O)c3cc4ccccc4[nH]3)CC2)cc1	-4	9	7	50*	8
CCOC(=O)N1CCN(C(=O)C(=O)Nc2ccc3nc4n(c(=O)c3c2)CCCCC4)CC1	0	104*	-4	8	7
O=C(CSc1cccc2cccnc12)NC1CCS(=O)(=O)C1 (stereo not given)	/	37*	/	/	/
O=C(CSc1cccc2cccnc12)n1c2ccccc2c2ccccc21	/	73*	/	/	/
O=C(CSc1cccc2cccnc12)Nc1ccc2ccccc2c1	/	33	/	/	/
Brc1ccc(OCc2nnc3n2CCC3)cc1	0	3	11	13	36*
CCCCCCC(NC(=O)c1ccc(C)cc1)C(=O)O (stereo not given)	/	57*	-2	/	-3
O=C(CNC(=O)c1ccccc1)NCCc1ccc(O)c(O)c1	-4	/	14	59*	/
O=C(Nc1ccc(Cl)cc1)c1cc(Br)ccc1OCC(=O)N1CCOCC1	6	44*	13	-17	-6
COc1ccc2nc(-c3ccccn3)[nH]c2c1	-1	-6	4	17	-3
COc1ccc(C(=O)Nc2ccc(OCC(=O)N3CCOCC3)cc2)c(OC)c1OC	-2	-2	7	57*	/
CCOC(=O)c1ccccc1NC(=O)CSc1nccn2nc(-c3ccc(OC)cc3)cc12	/	-13	/	/	/
O=c1oc2ccccc2c2c1SC(C(F)(F)F)C2 (stereo not given)	5	-27	-130	56*	15
SMILES	3CLpro inhibitor	SSB-PriA inh	CCHF vOTU inh	VHR inh abs	Mtb hypoxia rep
COc1ccc(NC(=O)c2cc(-c3ccco3)on2)cc1OC	0	-10	15	53*	0
COC(=O)c1ccc(C(=O)Nc2ccc3c(c2)C(=O)N(C)C3=O)cc1	/	-1	/	/	/
O=C(NCC(=O)N1CCc2nc3ccc(F)cn3c(=O)c2C1)OCc1ccccc1	/	6	/	/	/
O=C(CSc1nc2c(-c3ccccc3)c[nH]c2c(=O)n1C1CC1)Nc1cc(F)ccc1F	/	-5	/	/	/
CCOc1cc(C=NNc2cc(C)nc(-n3nc(C)cc3C)n2)ccc1O	/	-4	/	/	39*
OCCN1CCN(c2ncnc3scc(-c4ccc(F)cc4)c23)CC1	2	-15	-9	21	0
Cn1c(CSCc2ccc(F)cc2)n[nH]c1=S	1	-4	-1	6	6
COc1cc(C=NNc2nncn2N)ccc1OC(C)=O	/	0	/	/	1
O=C(CN1C(=O)COc2ccccc21)Nc1ccc(Cl)cc1	/	52*	/	/	/
Cc1ccc([C@H](CNS(=O)(=O)c2ccc(F)c(C)c2)OCCO)cc1	/	-2	/	/	/
CC(C)CNS(=O)(=O)c1ccc2nc(NC(=O)c3ccccn3)sc2c1	/	96*	/	/	/
COC(=O)[C@]12C[C@H](CC(=O)NCc3cccc(C(F)(F)F)c3)C(=O)N(CCC3=CCCCC3)C1=C[C@H](C(C)(C)C)O[C@@H]2C	/	/	12	/	/
COc1ccc(NC(=S)NN=C2CC(C)(C)Oc3ccc(O)cc32)cc1	/	47*	/	/	/
CCCn1nnnc1NCc1cccc(Cl)c1	-4	-11	-2	53*	3
CCS(=O)(=O)Nc1ccc2c(c1)C(=O)NCCO2	/	3	/	/	/
CCCCC1SC(=NN=Cc2ccco2)NC1=O (stereo not given)	/	-13	/	/	/
Cc1cccc(NC(=O)Cn2c(C)nc3c(sc4ccccc43)c2=O)c1	/	-9	/	/	/
CC(C)Sc1ccc(C(=O)Nc2ccc(S(N)(=O)=O)cc2)cc1	/	-7	/	/	/
Cc1cc(NC(=O)c2ccc(F)c(F)c2)n(-c2nc3c(cnn3-c3ccc(Cl)cc3)c(=O)[nH]2)n1	/	-5	/	/	/
Cc1ccccc1C(=O)Nc1ccc(-c2ccc3nnc(-c4ccncc4)n3n2)cc1	/	-9	/	/	/
CCN(CC)CCCNC(=O)c1nn2c(C(F)(F)F)cc(-c3ccccc3)nc2c1Cl	0	8	7	60*	-5
Cc1nc(N2CCOCC2)nc(N2CCCC2)c1[N+](=O)[O-]	-2	7	4	-7	3
Cc1cc(=O)oc2c1c(C)nn2-c1nn[nH]n1	-2	58*	-18	8	9
Nc1cc(Cl)c2nonc2c1[N+](=O)[O-]	0	-27	28	9	40*
COc1ccc(CNC(=O)C2CCN(C(=O)N3CCOc4ccc(C)cc43)CC2)cc1	5	-6	23	51*	5
SMILES	3CLpro inhibitor	SSB-PriA inh	CCHF vOTU inh	VHR inh abs	Mtb hypoxia rep
Cc1ccc(N=Cc2cc3c(cc2[N+](=O)[O-])OCO3)cc1[N+](=O)[O-]	/	-5	18	/	10
CC1(C(=O)NCc2cccc(C(F)(F)F)c2)CCN1Cc1cc2ccccc2o1 (stereo not given)	/	/	25	/	/
O=C1CCCN1Cc1cn(C2CN(C(=O)CCn3cnc4ccccc4c3=O)C2)nn1	/	-1	/	/	/
CCOc1cc(CN2CCCCCC2)ccc1OC	0	-2	-2	57*	5
COc1nccnc1OC1CCN(S(=O)(=O)c2ccc3oc(=O)[nH]c3c2)C1 (stereo not given)	/	-4	/	/	/
COc1ccc(C(=O)Cn2nc(C)c3cnn(C(C)(C)C)c3c2=O)cc1	/	-14	/	/	/
O=C(Cc1ccccc1)NNC1CC(=O)N(c2ccc(Cl)cc2)C1=O (stereo not given)	1	-2	-12	53*	10
NC(=O)c1cc(-c2ccccc2)sc1NC(=O)Cc1ccc(S(=O)(=O)N2CCOCC2)s1	19*	2	13	0	9
O=C(N1CCN(c2ccccc2)CC1)C(F)(F)C(F)F	-1	-21	0	52*	-2
CC(=O)OC[C@H]1O[C@@H](Sc2cccc3cccnc23)[C@H](OC(C)=O)[C@@H](OC(C)=O)[C@H]1OC(C)=O	-6	40*	-14	-13	5
O=C(CNC(=O)c1ccccc1F)NN=Cc1cccnc1	/	-1	/	/	/
CCN1CCN(Cc2ccc(NC(=O)c3ccc(C)c(NC(=O)c4nccn4C)c3)cc2C(F)(F)F)CC1	/	-3	12	-5	7
CCN(CCCNC(=O)c1[nH]c(C)c(C(C)=O)c1C)c1cccc(C)c1	-1	40*	7	15	/
Cc1noc(C)c1S(=O)(=O)NCCn1ncc2c(NCc3ccc(F)cc3)ncnc21	/	-13	/	/	/
O=C(COc1ccc([N+](=O)[O-])cc1)Nc1nc(-c2ccccn2)cs1	/	31	-1	/	19
